Where “and” joins values, the source holds several entries; their conditions need not be identical. Equal values may be shown once. Calls of active or inactive are those of the source. Unless noted, the rule behind the calls is not given here.
Tests used:
[1] = P. berghei load reduction in hepatocytes – cell-based, HepG2, luciferase luminescence, HepG2 viability, primary screen (AID 624349; in the data active = parasite load remaining mostly below about 12%, no sharp cut-off; inactive = mostly above about 10%;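 note: 100% = mean of DMSO negative control wells on the same plate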); conditions: P. berghei liver stage in HepG2, luciferase luminescence, concentration not given here; parasite load remaining: stronger effect = lower value; viability: measured here: HepG2 viability without parasites
[2] = signal quenchers or enhancers, Cy5 substrate/SSB – biochemical, NIH Clinical Collection, E. coli SSB, artefact control for HCV NS3 helicase inhibitor project (AID 743268); conditions: Cy5-oligo bound E. coli SSB, fluorescence interference
[3] = test system: Hepatitis C virus NS3 helicase; assay: blockers of NS3h binding to DNA – biochemical, fluorescence polarization, NIH Clinical Collection, primary screen (AID 743270); conditions: NS3 helicase binding to Cy5-dT15 DNA, stronger effect = higher value, concentration not given here
[4] = molecular target: Single-stranded DNA-binding protein (Escherichia coli (strain K12)) (UniProt P0AGE0); assay: SSB-ssDNA binding inhibitors – biochemical, fluorescence polarization, NIH Clinical Collection, counter-screen for HCV NS3 helicase inhibitor project (AID 743271; in the data active = inhibition above about 28%); conditions: E. coli SSB-DNA binding, stronger effect = higher value, concentration not given here
[5] = compounds distorting NS3 helicase fluorescence signal – biochemical, NIH Clinical Collection, artefact control for HCV NS3 helicase inhibitor project (AID 743272); conditions: fluorescence interference counterscreen, HCV NS3 helicase assay; stronger effect = lower value;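 note: HCV NS3 helicase with a Cy5 labelled single stranded DNA probe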
[6] = Wnt pathway potentiators raising nuclear beta-catenin – imaging, WNT3A-conditioned medium, mouse C2C12, NPC library, primary screen (AID 1117326; in the data active = nuclear beta-catenin stimulation mostly above about 4.2%, no sharp cut-off; inactive = mostly below about 10%); conditions: stronger effect = higher value
[7] = stimulators of insulin release from INS-1E, primary screen, cell-based, 5 mM glucose, NPC library (AID 1117329;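 active = compound raises insulin release from rat beta cells at 5 mM glucose, no numeric limit stated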); conditions: rat INS-1E insulin secretion, at 10 µM, stronger effect = higher value
[8] = growth inhibition of GSK3B-pretreated HCT116 cells – cell-based, CellTiter-Glo, 0.2 to 20 µM (AID 1117336;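 active = compounds lowering colon cancer cell viability after pretreatment blocking the GSK3B kinase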); conditions: HCT116 viability after GSK3B inhibitor, at 20 µM, stronger effect = higher value
[9] = inhibition of endothelial tube formation, primary screen, imaging, VEGF stimulated, CD31 staining, tube area, NPC library (AID 1117340;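 active = compound that reduces growth-factor-driven endothelial tube area in a mixed cell culture, no cutoff stated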); conditions: VEGF-stimulated ADSC/ECFC co-culture, at 10 µM, stronger effect = higher value
[10] = GLP1 release stimulators, primary, NCI-H716, NPC library (AID 1117341;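 active = compound raises GLP1 secretion from the human gut endocrine cells, with no numeric limit stated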); conditions: NCI-H716 cells, at 10 µM, stronger effect = higher value
[11] = HCT116 colon cancer cell growth inhibition, primary screen, CellTiter-Glo luminescence, NPC library (AID 1117342;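 active = compounds that lower survival of HCT116 colon cancer cells in the luminescence readout, no numeric limit stated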); conditions: at 20 µM (top of the series)
[12] = reduced SW480 viability measured with CellTiter-Glo, NPC library, primary (AID 1117343;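 active = compounds that lower viability of the colon cancer cells in the luminescence readout, with no numeric limit stated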); conditions: CellTiter-Glo luminescence; at 20 µM (top of the series)
[13] = NPC library primary testing for decreased DLD-1 cell viability via CellTiter-Glo (AID 1117346;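 active = compounds that lower survival of DLD-1 colon cancer cells in the luminescence readout, no cutoff given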); conditions: DLD-1 viability, CellTiter-Glo luminescence; at 20 µM (top of the series)
[14] = test system: Neuropilin-2 / VEGF-C interaction (human); assay: small molecules blocking Neuropilin-2/VEGF-C interaction – biochemical, microplate binding format, z-score (AID 743281); conditions: microplate NRP2/VEGF-C binding assay; stronger effect = lower value

Compound | parasite load remaining [1] | viability [1] | fluorescence ratio [2] | inhibition [3] | inhibition [4] | fluorescence ratio [5] | nuclear beta-catenin stimulation ([6]; at 10 µM) | nuclear beta-catenin stimulation ([6]; stimulation, at 2 µM) [%] | insulin secretion stimulation [7] | viability decrease [8] | tube area decrease [9] | GLP1 secretion stimulation [10] | inhibition of viability [11] | viability decrease (inhibition) [12] | viability decrease (inhibition) [13] | outcome [14] | z-score [14]
CCOC(=O)O[C@]1(C(=O)OCCl)CC[C@H]2[C@@H]3CCC4=CC(=O)C=C[C@]4(C)[C@H]3[C@@H](O)C[C@@]21C | 196% (inactive) | 72.9% | 1.04 (inactive) | -0.4% (inactive) | 4.52% (inactive) | 1.05 (inactive) | -1.2% (inactive) | -0.3 | 7% (inactive) | 12.3% (inactive) | -0.4% (inactive) | 0.9% (inactive) | 3.1% (inactive) | 0.5% (inactive) | 21.9% (inactive) | – | –
C[C@@H]1C[C@H]2[C@@H]3C[C@H](F)C4=CC(=O)C(Cl)=C[C@]4(C)[C@@]3(F)[C@@H](O)C[C@]2(C)[C@@]1(O)C(=O)CO | 117% (inactive) | 79.4% | 1 (inactive) | 6.73% (inactive) | 7.6% (inactive) | 0.96 (inactive) | 1.5% (inactive) | 1.3 | -0.6% (inactive) | 6.2% (inactive) | -1.8% (inactive) | 4.6% (inactive) | 33.1% (inactive) | 12% (inactive) | 8.3% (inactive) | – | –
CC(C)[C@H](N)C(=O)OCCOCn1cnc2c(=O)[nH]c(N)nc21 | 172% (inactive) and 103% (inactive) and 32.5% (inactive) | 88% and 76.1% and 74% | 1.06 (inactive) | -4.36% (inactive) | -4.72% (inactive) | 1.03 (inactive) | 0.1% (inactive) | 2.1 | 4.1% (inactive) | 4.4% (inactive) | -8.9% (inactive) | 2.5% (inactive) | -1% (inactive) | 4.3% (inactive) | -6.2% (inactive) | inactive | –
CNCCCCOc1ccccc1Cc1ccccc1 | 22.1% (inactive) | 54.6% | 1 (inactive) | -4.36% (inactive) | -0.87% (inactive) | 0.96 (inactive) | 1.7% (inactive) | 1.6 | 19.5% (inactive) | 82.8% (active) | 41% (active) | 7.5% (inactive) | 95.4% (active) | 85.7% (active) | 50.3% (active) | – | -0.524 (inactive)
OCCOCCN1CCN(C2=Nc3ccccc3Sc3ccccc32)CC1 | 49.4% (inactive) and 94% (inactive) and 56.9% (inactive) | 95.1% and 77.7% and 206% | 1.02 (inactive) | 1.98% (inactive) | 1.44% (inactive) | 0.95 (inactive) | 3.8% (inactive) | 2.1 | 2.8% (inactive) | -12.8% (inactive) | 18.9% (inactive) | 2.3% (inactive) | 10.6% (inactive) | 14% (inactive) | 7.8% (inactive) | – | 0.105 (inactive)
CC(C)(O)c1ccccc1CC[C@@H](SCC1(CC(=O)O)CC1)c1cccc(/C=C/c2ccc3ccc(Cl)cc3n2)c1 | 105% (inactive) and 55% (inactive) | 73.6% and 151% | 0.98 (inactive) | 6.73% (inactive) | 4.52% (inactive) | 1.03 (inactive) | 9.7% (inactive) | -0.2 | 1.4% (inactive) | 111% (active) | -7.2% (inactive) | 80.8% (active) | 114% (active) | 133% (active) | 102% (active) | – | -0.15 (inactive)
CN(C)CC/C=C1/c2ccccc2COc2ccc(CC(=O)O)cc21 | 66.3% (inactive) and 36.6% (inactive) | 81.2% and 101% | 0.96 (inactive) | -6.33% (inactive) | -3.54% (inactive) | 0.94 (inactive) | -0.9% (inactive) | 0.1 | 1.85% (inactive) | -0.6% (inactive) | 5.6% (inactive) | -0.7% (inactive) | 3.7% (inactive) | -7.7% (inactive) | 7.1% (inactive) | – | -0.65 (inactive)
CCCN[C@H]1CCc2nc(N)sc2C1 | 115% (inactive) and 91.5% (inactive) and 28.8% (inactive) | 75% and 71% and 70.5% | 1.02 (inactive) | -0.4% (inactive) | -1.64% (inactive) and 0.67% (inactive) | 0.97 (inactive) and 1 (inactive) | 0.9% (inactive) | 0.5 | -3.1% (inactive) | 7.2% (inactive) | -9.5% (inactive) | 2.6% (inactive) | 5.4% (inactive) | 51.7% (active) | 38.1% (inactive) | – | -0.903 (inactive) and 0.751 (inactive)
CN1CCC(=C2c3ccccc3CCc3sccc32)CC1 | 28.2% (inactive) and 50.3% (inactive) and 34.4% (inactive) | 70.7% and 95.5% and 65.5% | 0.99 (inactive) | -1.98% (inactive) | -0.87% (inactive) | 0.94 (inactive) | -0.8% (inactive) | -1.1 | 6.65% (inactive) | 47.1% (inactive) | 28.1% (inactive) | 5.3% (inactive) | 20.1% (inactive) | 103% (active) | 26.9% (inactive) | – | 1.11 (inactive)

Source: PubChem BioAssay
